Data on 15 compounds can be found in PubChem BioAssay (NCATS).

A short description of test [1]: qHTS drug screen for cell cycle checkpoint inhibitors in PARPi-resistant BRCA-mutant ovarian cancer cell lines. (AID 1963452; calls by dose curve). As to conditions: PEO1/OlaR viability, CellTiter-Glo luminescence, 96 h, stronger effect = lower value. The gist of the method: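 PEO1, PEO4 and PEO1/OlaR ovarian cancer cells, 600 per well, exposed 96 h at 37C to a dilution series. Viability read by CellTiter-Glo luminescence, normalized to DMSO and empty wells; activity summarized as Z-AUC.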

Test [2] can be described thus: qHTS for identification of novel therapeutic agents for treatment of microphthalmiaassociated transcription factor (MiT) renal cell carcinoma (RCC) (AID 1963991; calls by dose curve; further: potency means the concentration at half of the fitted maximal effect). The following applies: CellTiter-Glo, 48 h; for z-score: stronger effect = lower value. The procedure, abridged:
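Curves over 11 concentrations were fitted to CellTiter-Glo luminescence, scaled between empty wells (0%) and DMSO (100%) viability. Cells were UOK109, UOK124 and UOK145 TFE3-fusion RCC lines at 500/well, exposed 48 hours at 37 C.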

Test [3] can be described thus: qHTS profiling for inhibitors of Plasmodium falciparum proliferation (AID 504749).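 Further: 0% = DMSO vehicle and full inhibition = artemisinin control; nearly all actives have a fitted effect of over 60% in size.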 As to conditions: P. falciparum in erythrocytes, SYBR Green DNA, 72 h, at 28.7 µM (top of the series). The gist of the method:
(§1)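 Parasite proliferation within erythrocytes, 72 h exposure. Endpoint: SYBR Green I fluorescence after overnight lysis at room temperature. Controls: 0.29 uM artemisinin, DMSO.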

The test system of a further test is 3D7. Described as above. The following applies: P. falciparum in erythrocytes, SYBR Green DNA, 72 h; series mostly up to 28.7 µM. The gist of the method: as §1
The test system of the next test is 7G8. The description is as above. As to conditions: P. falciparum in erythrocytes, SYBR Green DNA, 72 h; series mostly up to 28.7 µM. The procedure, abridged:
as §1

For the next test, the system named is AA1029. The description is as above. The following applies: P. falciparum in erythrocytes, SYBR Green DNA, 72 h; series mostly up to 28.7 µM. The gist of the method:
as §1

A further test has as its system AS120. The test is described as above. As to conditions: P. falciparum in erythrocytes, SYBR Green DNA, 72 h; series mostly up to 28.7 µM. The procedure, abridged: as §1
For the next test, the system named is ATS189. Described as above. The following applies: P. falciparum in erythrocytes, SYBR Green DNA, 72 h; series mostly up to 28.7 µM. The procedure, abridged:
as §1

A further test concerns ATS95. Described as above. As to conditions: P. falciparum in erythrocytes, SYBR Green DNA, 72 h; series mostly up to 28.7 µM. The gist of the method: as §1
The next test has as its system C2A. The description is as above. The following applies: P. falciparum in erythrocytes, SYBR Green DNA, 72 h; series mostly up to 28.7 µM. The procedure, abridged: as §1
Another test deals with CP185. The test is described as above. As to conditions: P. falciparum in erythrocytes, SYBR Green DNA, 72 h; series mostly up to 28.7 µM. The gist of the method:
as §1

The test system of a further test is CP191. Described as above. The following applies: P. falciparum in erythrocytes, SYBR Green DNA, 72 h; series mostly up to 28.7 µM. The gist of the method: as §1
The next test deals with CP192. The test is described as above. As to conditions: P. falciparum in erythrocytes, SYBR Green DNA, 72 h; series mostly up to 28.7 µM. The procedure, abridged:
as §1

The next test relates to CP194. Described as above. As to conditions: P. falciparum in erythrocytes, SYBR Green DNA, 72 h; series mostly up to 28.7 µM. The gist of the method: as §1
The next test concerns CP201. The description is as above. The following applies: P. falciparum in erythrocytes, SYBR Green DNA, 72 h; series mostly up to 28.7 µM. The procedure, abridged: as §1
The next test relates to CP211. The test is described as above. As to conditions: P. falciparum in erythrocytes, SYBR Green DNA, 72 h; series mostly up to 28.7 µM. The gist of the method: as §1
A further test concerns CP215. The test is described as above. The following applies: P. falciparum in erythrocytes, SYBR Green DNA, 72 h; series mostly up to 28.7 µM. The procedure, abridged: as §1
The subject of a further test is CP217. The description is as above. The following applies: P. falciparum in erythrocytes, SYBR Green DNA, 72 h; series mostly up to 28.7 µM. The procedure, abridged: as §1
In a further test the test system is CP237. The description is as above. As to conditions: P. falciparum in erythrocytes, SYBR Green DNA, 72 h; series mostly up to 28.7 µM. The procedure, abridged:
as §1

For the next test, the system named is CP238. The description is as above. As to conditions: P. falciparum in erythrocytes, SYBR Green DNA, 72 h; series mostly up to 28.7 µM. The gist of the method:
as §1

Setting [4] is: measured here: PEO1 parental Z-AUC.
[5] abbreviates: TFE3-RCC UOK109 viability, measured here: UOK109 Z-AUC.
[6] abbreviates: TFE3-RCC viability, measured here: UOK124 Z-AUC.
The mark [7] stands for this setting: TFE3-RCC viability, measured here: UOK145 Z-AUC.

Records with an inconclusive call do not appear. Activity calls are given as the source filed them. Unless noted, the call rests on the fitted dose curve; in most records, active means well fitted inhibition curve with a large enough effect; inconclusive means small, poorly fitted or top-dose-only effect; inactive means flat fitted curve, though single readings scatter.

As to `CCN1C[C@]2(OC(=O)c3ccccc3NC(C)=O)CC[C@H](OC)[C@@]34[C@H]5CC6[C@@H](OC)C[C@](O)(C(C[C@@H]23)[C@@H]14)[C@@]5(O)[C@@H]6OC`, the Z-AUC in test [1] is 0.577 (inactive); in test [1] (setting [4]), 1.09; in test [1] (measured here: PEO4 Z-AUC), 1.24. For the same compound, the z-score in test [2] (setting [5]) turned out to be 0.543; in test [2] (setting [6]) it was 0.783; in test [2] (setting [7]), 0.781.

Consider `CCC(=O)OC1CCC2C3CCC4=CC(=O)CC[C@@]4(C)C3CC[C@]12C` (stereo partly drawn), for which the z-score in [2] (setting [5]) was 0.231; in [2] (setting [6]) it was 0.282; in [2] (setting [7]), -0.0668.

For `CCc1c(C(=O)C(N)=O)c2c(OCC(=O)O)cccc2n1Cc1ccccc1`, the Z-AUC was 0.107 (inactive) in test [1], 0.125 in [1] (setting [4]) and 0.188 in test [1] (measured here: PEO4 Z-AUC). In addition, the results for the z-score in test [2] (setting [5]), in test [2] (setting [6]) and in test [2] (setting [7]) were -0.00568, 0.644 and -1.8, respectively.

Turning to `CC(=CCCC1=CCC(C2=CC(=O)OC2O)OC1O)CCC1=C(C)CCCC1(C)C` (stereo not drawn), the z-score was 0.667 in test [2] (setting [5]), 0.534 in [2] (setting [6]) and -0.0671 in [2] (setting [7]).

As for `CCCN1CCO[C@@H]2c3cc(O)ccc3OC[C@@H]21`, the z-score came out at 0.649 in [2] (setting [5]), 0.425 in [2] (setting [6]) and 0.561 in test [2] (setting [7]).

In the case of `COC(=O)[C@@H](N)CCCN=C(N)N[N+](=O)[O-]`, the Z-AUC in [1] was -0.673 (inactive); in [1] (setting [4]) it was -0.429; in test [1] (measured here: PEO4 Z-AUC), -0.589. Besides, the activity, negative = inhibition in test [3] (parasite line A) was 8.8% (inactive); in test [3] (parasite line B) it was 10.5% (inactive). In addition, the Potency entry with 3D7, in the test on 7G8, in the test with AA1029, in the test with AS120, in the test on ATS189 and in the test on ATS95 was “inactive” in each case. Further, the Potency entry in the test on C2A, with CP185, in the test on CP191, in the test on CP192, with CP194 and in the test on CP211 was “inactive” in each case. Besides, the Potency result in the test with CP215, in the test on CP217, in the test with CP237 and with CP238 was “inactive” each time. Besides, the result in the test on CP201 was inactive.

On to `Cc1ccccc1-n1c(Cn2cnc3c(N)ncnc32)nc2cccc(C)c2c1=O`, for which the Z-AUC is -0.47 (inactive) in [1], 0.542 in test [1] (setting [4]) and 0.532 in test [1] (measured here: PEO4 Z-AUC). The Potency in test [2] (TFE3-RCC UOK109 viability) is 0.235 µM (active). Moreover, the results for the z-score in test [2] (setting [5]), in test [2] (setting [6]) and in test [2] (setting [7]) were -2.22, -1.13 and -1.88, respectively.

Take `COc1ccc2c(c[n+](C)c3c4cc5c(cc4ccc23)OCO5)c1OC`: the Z-AUC was -0.492 (inactive) in test [1], 0.375 in [1] (setting [4]) and 0.195 in [1] (measured here: PEO4 Z-AUC).

`O=C(O)CNC(=O)c1c(O)c2ccccc2n(Cc2ccccc2)c1=O`: the results for the Z-AUC in test [1], in test [1] (setting [4]) and in [1] (measured here: PEO4 Z-AUC) were -0.292 (inactive), 0.683 and 0.802, respectively.

`O=C(Nc1ccncc1)C(=O)c1cn(Cc2ccc(Cl)cc2)c2ccccc12`: the Z-AUC in test [1] is -0.51 (inactive); in [1] (setting [4]) it was -1.11; in [1] (measured here: PEO4 Z-AUC) it was -0.872. Besides, the Potency in test [2] (TFE3-RCC UOK109 viability) was 0.469 µM (active). In addition, the results for the z-score in test [2] (setting [5]), in [2] (setting [6]) and in [2] (setting [7]) were -1.08, -1.43 and -1.01, respectively.

In the case of `C1=C2CCCN[C@H]2[C@@H]2C[C@H]1[C@@H]1CCCCN1C2`, the z-score is -0.0816 in test [2] (setting [5]), 0.828 in test [2] (setting [6]) and 0.304 in test [2] (setting [7]).

`Oc1ccc2c3c1O[C@H]1c4[nH]c5c(c4C[C@@]4(O)[C@@H](C2)N(CC2CC2)CC[C@]314)C[C@@]1(O)[C@H]2Cc3ccc(O)c4c3[C@@]1(CCN2CC1CC1)[C@H]5O4`: the z-score in test [2] (setting [5]) was found to be 0.682; in test [2] (setting [6]), 0.462; in [2] (setting [7]), 0.385.

Regarding `C[C@]12CC[C@H]3[C@@H](CCC4=CC(=O)CC[C@@]43C)[C@H]1CC[C@H]2OC(=O)CCC1CCCC1`, the results for the Z-AUC in test [1], in [1] (setting [4]) and in test [1] (measured here: PEO4 Z-AUC) were -0.757 (inactive), -0.855 and -0.842, respectively.

For `CC(C)[C@]12O[C@@H]1[C@@H]1O[C@]13[C@]1(O[C@H]1C[C@@H]1C4=C(CC[C@@]13C)C(=O)OC4)[C@H]2O`, the z-score in test [2] (setting [5]) was -3.4; in test [2] (setting [6]), -3.26; in test [2] (setting [7]) it was -3.53.

As to `CC(N[C@H]1C[C@H]1c1ccccc1)c1ccc2c(c1)OCCO2` (stereo partly drawn), the z-score in test [2] (setting [5]) was 0.542; in test [2] (setting [6]) it was 0.0589; in test [2] (setting [7]), 0.597.
